Structures are written as SMILES. Activity calls are given as the source filed them.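 How the source made its calls, unless noted: active means fluorescence slope higher than the sample average by over 3 SD (cut at about -0.22 in these data, passing the limit was not always enough); inactive means the rest.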

Chain of Voltage-gated potassium channel subunit beta-2 (Rattus norvegicus) (P62483 whole entry, looked up): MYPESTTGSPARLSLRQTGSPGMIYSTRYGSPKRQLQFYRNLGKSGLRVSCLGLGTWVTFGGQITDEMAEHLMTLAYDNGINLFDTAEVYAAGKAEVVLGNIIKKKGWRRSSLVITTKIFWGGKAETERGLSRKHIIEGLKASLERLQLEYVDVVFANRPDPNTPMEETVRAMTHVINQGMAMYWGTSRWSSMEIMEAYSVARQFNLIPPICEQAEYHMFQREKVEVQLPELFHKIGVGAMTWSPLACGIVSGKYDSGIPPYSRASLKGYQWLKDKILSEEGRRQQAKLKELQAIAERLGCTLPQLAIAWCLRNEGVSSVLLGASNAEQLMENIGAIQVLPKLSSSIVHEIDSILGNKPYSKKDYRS

Test system in one experiment: not listed separately
Kind of experiment: inhibitors of E-selectin induction by TNFa, primary screen, imaging, HUVEC, immunofluorescence, MLSMR starter and 10KST1 sets (AID 487;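 active means visually confirmed hit in the image check and inhibition above 20%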;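 on inhibition: signal is fraction of cell area covered by stained E-selectin grains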;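 on nuclei count: 100% = median nuclei count of all wells on the same plate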). The settings on record: HUVEC TNFalpha-induced E-selectin immunofluorescence imaging, at 2 µM; inhibition: stronger effect = higher value; nuclei count: measured here: cell number, toxicity.
Turning to `Cc1ccc2c(CC(=O)OCc3csc(C)n3)coc2c1`, the nuclei count worked out at 106%.
For `O=C(Nc1ccccc1)c1cnc2n(c1=O)CCS2`, the inhibition – broadly, the drop in the measured response relative to a control, in per cent – was -25.4% (inactive) and the nuclei count is 121%.
The corresponding values for `Cc1cccc(C2c3c(n(C)c(=O)n(C)c3=O)N=C3c4ccccc4C(=O)C32)c1` (centres undefined) are -348% (inactive) and 113%.
As for `CC1CC(C)CN(CCCNC(=O)c2ccc3c(c2)NC(=O)C(N2CCCCC2)S3)C1` (centres undefined), the inhibition was -14.9% (inactive) and the nuclei count stood at 113%.
Turning to `O=C(Nc1cccnc1)c1noc2c1CCCCC2`, the nuclei count was determined as 113% and the inhibition is -1.4% (inactive).
In the case of `O=C(OCc1nnc(-c2ccc(Cl)cc2)o1)c1ccc(=O)n(Cc2ccccc2)n1`, the nuclei count is 160%.
For `CC1CCN(C(=O)CSc2nc3ccccc3[nH]2)CC1`, the inhibition was 75.2% (active) and the nuclei count was found to be 88.9%.
The corresponding values for `O=C(Nc1ccc2snnc2c1)N1CCSCC1` are 12.4% (inactive) and 106%.
The molecule `Cc1cccc(NS(=O)(=O)c2cc(C(=O)OCC(=O)Nc3cc(C)on3)ccc2C)c1` showed a nuclei count of 125%.
Consider `COc1ccc(-c2nc3c(c(SCC(=O)N4CCOCC4)n2)COC(C)(C)C3)cc1`, for which the inhibition is 33% (inactive) and the nuclei count was 117%.
`CNS(=O)(=O)c1cccc(C(=O)OCC(=O)c2cc(C)n(-c3ccc4c(c3)OCO4)c2C)c1` returned a nuclei count of 156%.
For the molecule `Cc1nc(CCNS(=O)(=O)c2cccs2)cs1`, the nuclei count is 102% and the inhibition is -20.4% (inactive).
Turning to `O=C(O)CCc1ccc(-c2ccc(F)cc2)n1CC(=O)O`, the nuclei count came out at 142%.
In the case of `CCOc1ccccc1N(CC(=O)N1CCOCC1)S(=O)(=O)c1ccccc1`, the inhibition was 44.4% (inactive) and the nuclei count was 98.7%.
In the case of `Cc1onc(-c2ccccc2)c1C(=O)Nc1sc2c(c1C(N)=O)CCC2`, the nuclei count is 139%.
For `Cn1cc(CN2CCc3ccccc3C2)c2ccccc21`, the inhibition is -62.7% (inactive) and the nuclei count was 110%.
Consider `Cc1cc(C)n(-c2ccc(C(=O)Oc3ccc4c(c3)OCO4)cc2)n1`, for which the nuclei count amounted to 148%.
Still for that read-out and setting: for `O=C(O)c1cccc(NS(=O)(=O)c2ccc3nnn(O)c3c2)c1` the value was 152%.
The same measure, in the same setting: the value for `CN(Cc1ccccc1)C(=O)c1ccc2c(c1)OCO2` was 156%; that for `COc1cccc(C(=O)Nc2ccc(C)cc2)c1` was 154%.
On to `Cc1cc(NC(=O)CCOc2ccccc2)no1`, for which the nuclei count stood at 64.3% and the inhibition was 35.5% (inactive).
As for `CCCCOc1ccc(CSc2n[nH]c(C)n2)cc1`, the nuclei count worked out at 96.6% and the inhibition is 5.3% (inactive).
The corresponding values for `COc1ccc(C)cc1NCc1cccc(OC)c1OC` are 110% and -41.1% (inactive).
With `O=C(CSc1nc(-c2ccccc2)cs1)NC(=O)NCc1ccco1`, the inhibition is -105% (inactive) and the nuclei count came to 125%.
Turning to `COC(=O)C1=C(C)C(c2cccs2)NC(=O)N1C` (centres undefined), the nuclei count was 137%.
On the same count and under the same terms, for `CCCn1c(N)c(C(=O)CSc2nnc(Cc3ccccc3)o2)c(=O)n(C)c1=O` the value was 150%.
Turning to `CC(C)NC(=O)CSc1nc2ccccc2n1-c1ccccc1`, the nuclei count was 125% and the inhibition was -80.1% (inactive).
For the molecule `CCCCNC(=O)Cn1c(=O)n(C)c2ccccc21`, the nuclei count turned out to be 103% and the inhibition is 35.9% (inactive).
The like results for `Cc1csc(NC(=O)C2CCCO2)n1` (centres undefined) were, in that order, 134% and -133% (inactive).
In the case of `COc1ccccc1OCCCCNCCO`, the inhibition was -80.3% (inactive) and the nuclei count is 130%.
The corresponding values for `C/C(=C\c1ccco1)C1C(C#N)=C(N)OC2=C1C(=O)CC(C)(C)C2` (centres undefined) are -87.8% (inactive) and 106%.
The like results for `O=C(c1ccc(Cl)c(F)c1F)N1CCCC1` were, in that order, -29.8% (inactive) and 70.2%.
With `CCC(C)(C)n1nnnc1C(c1cc2cc(C)ccc2[nH]c1=O)N1CCCC1` (centres undefined), the inhibition was -273% (inactive) and the nuclei count was 110%.
Consider `NC(=O)CCS(=O)(=O)CCN1CCCCC1`, for which the nuclei count was found to be 116% and the inhibition was -14.9% (inactive).
On to `Cc1ccc(Cn2nnc(C(=O)Nc3cccc(C)c3C)c2N)cc1`, for which the nuclei count came out at 150%.
Consider `CSc1oc(-c2ccccc2)nc1S(=O)(=O)c1ccc(F)cc1`, for which the nuclei count was found to be 107% and the inhibition was -45.5% (inactive).
For the molecule `c1ccc(CN2CCN(CCCNc3ccc4nnc(-c5ccccc5)n4n3)CC2)cc1`, the nuclei count amounted to 102% and the inhibition is -67.5% (inactive).
`Cc1cc(NC(=O)c2ccccc2)ncc1NC(=O)c1ccco1` had a nuclei count of 147%.
`COc1ccc(Br)cc1C1N2CC3(C)CN1CC(C)(C2)C3=O` (centres undefined) came in with a nuclei count of 148%.
The same measure, in the same setting: the value for `Clc1cccc(Nc2c3c(nc4ncnn24)CCC3)c1` was 145%.

A further experiment concerns the target Voltage-gated potassium channel subunit beta-2 (Rattus norvegicus) (UniProt P62483). Put plainly: KvBeta enzyme negative modulators, primary screen, biochemical, NADPH fluorescence (AID 622).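 Further: slope of raw intensity against log time taken from 70 to 1610 s.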 The settings on record: recombinant KvBeta, 4-cyanobenzaldehyde reduction, at 10 µM, stronger effect = higher value.
For `Cc1ccc2c(CC(=O)OCc3csc(C)n3)coc2c1`, the fluorescence slope is -0.44 (inactive).
For `O=C(Nc1ccccc1)c1cnc2n(c1=O)CCS2`, the fluorescence slope is -0.517 (inactive).
In the case of `Cc1cccc(C2c3c(n(C)c(=O)n(C)c3=O)N=C3c4ccccc4C(=O)C32)c1` (centres undefined), the fluorescence slope is -0.383 (inactive).
On the same count and under the same terms, the value for `CC1CC(C)CN(CCCNC(=O)c2ccc3c(c2)NC(=O)C(N2CCCCC2)S3)C1` (centres undefined) was -0.317 (inactive).
`O=C(Nc1cccnc1)c1noc2c1CCCCC2`: the fluorescence slope is -0.325 (inactive).
Consider `O=C(OCc1nnc(-c2ccc(Cl)cc2)o1)c1ccc(=O)n(Cc2ccccc2)n1`, for which the fluorescence slope is -0.44 (inactive).
The same measure, in the same setting: the value for `CC1CCN(C(=O)CSc2nc3ccccc3[nH]2)CC1` was -0.359 (inactive); that for `O=C(Nc1ccc2snnc2c1)N1CCSCC1` was -0.371 (inactive); that for `Cc1cccc(NS(=O)(=O)c2cc(C(=O)OCC(=O)Nc3cc(C)on3)ccc2C)c1` was -0.498 (inactive).
In the case of `COc1ccc(-c2nc3c(c(SCC(=O)N4CCOCC4)n2)COC(C)(C)C3)cc1`, the fluorescence slope was -0.387 (inactive).
In the case of `CNS(=O)(=O)c1cccc(C(=O)OCC(=O)c2cc(C)n(-c3ccc4c(c3)OCO4)c2C)c1`, the fluorescence slope was -0.436 (inactive).
As for `Cc1nc(CCNS(=O)(=O)c2cccs2)cs1`, the fluorescence slope was -0.566 (inactive).
Same read-out and setting: for `O=C(O)CCc1ccc(-c2ccc(F)cc2)n1CC(=O)O` the value was -0.462 (inactive); for `CCOc1ccccc1N(CC(=O)N1CCOCC1)S(=O)(=O)c1ccccc1`, -0.428 (inactive).
In the case of `Cc1onc(-c2ccccc2)c1C(=O)Nc1sc2c(c1C(N)=O)CCC2`, the fluorescence slope is -0.282 (inactive).
Still for that read-out and setting: the value for `Cn1cc(CN2CCc3ccccc3C2)c2ccccc21` was -0.408 (inactive); that for `Cc1cc(C)n(-c2ccc(C(=O)Oc3ccc4c(c3)OCO4)cc2)n1` was -0.468 (inactive); that for `O=C(O)c1cccc(NS(=O)(=O)c2ccc3nnn(O)c3c2)c1` was -0.403 (inactive).
The same measure, in the same setting: the value for `CN(Cc1ccccc1)C(=O)c1ccc2c(c1)OCO2` was -0.595 (inactive); that for `COc1cccc(C(=O)Nc2ccc(C)cc2)c1` was -0.367 (inactive).
Consider `Cc1cc(NC(=O)CCOc2ccccc2)no1`, for which the fluorescence slope was -0.455 (inactive).
The same measure, in the same setting: for `CCCCOc1ccc(CSc2n[nH]c(C)n2)cc1` the value was -0.435 (inactive).
Same read-out and setting: the value for `COc1ccc(C)cc1NCc1cccc(OC)c1OC` was -0.496 (inactive); that for `O=C(CSc1nc(-c2ccccc2)cs1)NC(=O)NCc1ccco1` was -0.429 (inactive); that for `COC(=O)C1=C(C)C(c2cccs2)NC(=O)N1C` (centres undefined) was -0.618 (inactive).
With `CCCn1c(N)c(C(=O)CSc2nnc(Cc3ccccc3)o2)c(=O)n(C)c1=O`, the fluorescence slope was -0.556 (inactive).
Still for that read-out and setting: for `CC(C)NC(=O)CSc1nc2ccccc2n1-c1ccccc1` the value was -0.59 (inactive); for `CCCCNC(=O)Cn1c(=O)n(C)c2ccccc21`, -0.549 (inactive).
Same read-out and setting: for `Cc1csc(NC(=O)C2CCCO2)n1` (centres undefined) the value was -0.494 (inactive).
As to `COc1ccccc1OCCCCNCCO`, the fluorescence slope is -0.434 (inactive).
For `C/C(=C\c1ccco1)C1C(C#N)=C(N)OC2=C1C(=O)CC(C)(C)C2` (centres undefined), the fluorescence slope is -0.303 (inactive).
With `O=C(c1ccc(Cl)c(F)c1F)N1CCCC1`, the fluorescence slope is -0.276 (inactive).
On the same count and under the same terms, for `CCC(C)(C)n1nnnc1C(c1cc2cc(C)ccc2[nH]c1=O)N1CCCC1` (centres undefined) the value was -0.43 (inactive); for `NC(=O)CCS(=O)(=O)CCN1CCCCC1`, -0.435 (inactive).
Turning to `Cc1ccc(Cn2nnc(C(=O)Nc3cccc(C)c3C)c2N)cc1`, the fluorescence slope was -0.565 (inactive).
For `CSc1oc(-c2ccccc2)nc1S(=O)(=O)c1ccc(F)cc1`, the fluorescence slope was -0.481 (inactive).
Consider `c1ccc(CN2CCN(CCCNc3ccc4nnc(-c5ccccc5)n4n3)CC2)cc1`, for which the fluorescence slope is -0.63 (inactive).
For `Cc1cc(NC(=O)c2ccccc2)ncc1NC(=O)c1ccco1`, the fluorescence slope is -0.603 (inactive).
As to `COc1ccc(Br)cc1C1N2CC3(C)CN1CC(C)(C2)C3=O` (centres undefined), the fluorescence slope was -0.389 (inactive).
Still for that read-out and setting: for `Clc1cccc(Nc2c3c(nc4ncnn24)CCC3)c1` the value was -0.63 (inactive).

The values above are taken from PubChem BioAssay.
